{"source": "ChEMBL document CHEMBL3988442", "about": "“University of Dundee, Small-Polar-MMV Screening Library” (2021)", "note": "About 950 (1.4%) of roughly 69,000 compounds showed an effect of 50% or more. Shown is part of a subset that was picked to be rich in strong results.", "data": [{"system": "Mycobacterium tuberculosis", "assay": "Cornell M. t heat shock assay; further: in the data most compounds retested in dose-response had high values", "format": "functional, organism-based", "design": "dose or concentration left out as unconfirmed", "units": {"Percent Effect": "%"}, "values": [{"smiles": "CCN1CCCc2cc(-c3cncn3C(C)CN3CCOCC3)ccc21.Cl", "note": "(stereo unspecified)", "Percent Effect": -27.45}, {"smiles": "Cc1ccc(-c2nc(CNC(C)CCO)[nH]c2-c2ccccn2)cc1", "note": "(stereo unspecified)", "Percent Effect": 77}, {"smiles": "Cc1ccnc(NCCSc2nccn2C)n1", "Percent Effect": 9.062}, {"smiles": "Cc1ccc(CNCc2cccc3cn[nH]c23)c(OC2CCOC2)c1", "note": "(stereo unspecified)", "Percent Effect": 3.326}, {"smiles": "COCCn1cnnc1CNc1cc(C)nc2c(C)c(C)nn12", "Percent Effect": 44.3}, {"smiles": "Cc1ccc(OCCN(C)Cc2nccn2C)c(C)c1", "Percent Effect": 55.39}, {"smiles": "COCCn1c(-c2cccc(OC)c2)cnc1NC(=O)NCCC(C)C", "Percent Effect": 67.45}, {"smiles": "CC(NC(=O)OC(C)(C)C)c1nnc(S(=O)(=O)Cc2ccccc2Cl)o1", "note": "(stereo unspecified)", "Percent Effect": 10.13}, {"smiles": "CS(=O)(=O)N1CC(=O)N(CCCc2ccccc2)CC(O)C1", "note": "(stereo unspecified)", "Percent Effect": -9.009}, {"smiles": "O=C(C1CCCCO1)N1CCc2ncnc(NCc3ccon3)c2CC1", "note": "(stereo unspecified)", "Percent Effect": 17.45}, {"smiles": "Cc1ccc(C(CCNCCN(C)C)C2CCOC(C)(C)C2)cc1.O=C(O)C(=O)O", "note": "(stereo unspecified)", "Percent Effect": 1.762}, {"smiles": "CCn1c(NCc2ccccn2)nc2c(C)nn(C)c2c1=O", "Percent Effect": -10.12}, {"smiles": "CCc1noc(CS(=O)(=O)Cc2nc(Cc3ccccc3)no2)n1", "Percent Effect": -8.996}, {"smiles": "CC(C)C(=O)N1CCC[C@]2(C(=O)N(C)C)CN(c3ccccn3)C[C@@H]2C1.O=C(O)C(F)(F)F", "Percent Effect": -34.76}, {"smiles": "CO[C@@H]1CCN(C(=O)c2ccsc2)[C@@H]2CN(CC3CC3)C[C@@H]21.O=C(O)C(F)(F)F", "Percent Effect": 9.15}, {"smiles": "CC(C)(O)CN1CCC(=O)N(Cc2ccco2)Cc2cc(F)ccc21", "Percent Effect": -9.768}, {"smiles": "Cc1[nH]c2ccc(Cl)cc2c1CCNc1ncnc2c1CCNC2", "Percent Effect": 96.99}, {"smiles": "COc1c(C2CCCN2CC(=O)Nc2nccs2)c(C)nn1C", "note": "(stereo unspecified)", "Percent Effect": 8.304}, {"smiles": "COCC(=O)N1CCN(CCn2cccn2)c2nc(C)ccc2C1.O=C(O)C(F)(F)F", "Percent Effect": -7.36}, {"smiles": "COCCN1C(=O)[C@H]2CC[C@@H]1CN(Cc1nnc(-c3ccccc3)o1)C2", "Percent Effect": 0.9802}, {"smiles": "Cn1cc(CNC2CCCOc3c(Cl)cccc32)cn1", "note": "(stereo unspecified)", "Percent Effect": 12.93}, {"smiles": "Nc1cc(N2CCCC(COc3ccc(F)cc3)C2)nc(N)n1", "note": "(stereo unspecified)", "Percent Effect": 0.7864}, {"smiles": "COCCN1CCCn2c(nc(CNC(=O)COC)cc2=O)C1.O=C(O)C(F)(F)F", "Percent Effect": 37.74}, {"smiles": "Cc1ccc(NCc2ccc(C#N)cc2)c(CN(C)C)c1", "Percent Effect": -24.71}, {"smiles": "COc1ccc(F)c(CN2CCC(c3cc(O)nc(C)n3)C2)c1.O=C(O)CC(O)(CC(=O)O)C(=O)O", "note": "(stereo unspecified)", "Percent Effect": -13.93}, {"smiles": "CCc1nnc(CN(C)c2nc(C3CCCC3)nc3c2cnn3C)o1", "Percent Effect": -3.006}, {"smiles": "O=C(O)C(F)(F)F.O=c1ccc2c([nH]1)CCC(NCc1ccc(F)cc1)C2", "note": "(stereo unspecified)", "Percent Effect": -5.527}, {"smiles": "N#Cc1ccc(NC2CCN(c3ncccn3)CC2)cc1C(F)(F)F", "Percent Effect": 101.3}, {"smiles": "Cc1ccc(-n2cc(CN3CCOCC3)c(-c3cccc(C)c3)n2)cc1", "Percent Effect": 101.4}, {"smiles": "CN1CCC(c2n[nH]c3ncccc23)C1.O=CO", "note": "(stereo unspecified)", "Percent Effect": 50.56}, {"smiles": "O=C(O)C(F)(F)F.O=C(c1cscn1)N1CCc2ncnc(-c3cccnc3)c2CC1", "Percent Effect": -9.91}, {"smiles": "Cc1cc(NC(C)c2csc(C)n2)n2nc(C)c(C)c2n1", "note": "(stereo unspecified)", "Percent Effect": 26.88}, {"smiles": "O=C(O)C(F)(F)F.O=C(O)C(F)(F)F.c1cncc(N2CCCn3nnc(CN4CCCCC4)c3C2)c1", "Percent Effect": 0.6199}, {"smiles": "O=C(c1ccon1)N1CCc2ncnc(NCc3cccnc3)c2CC1", "Percent Effect": 1.572}, {"smiles": "CC(=O)N1CC(=O)N(c2ccccc2)CC12CCN(Cc1ccoc1)C2.O=C(O)C(F)(F)F", "note": "(stereo unspecified)", "Percent Effect": -0.426}, {"smiles": "Cc1ccc2c(c1)C(NCc1ncnn1C)CC2", "note": "(stereo unspecified)", "Percent Effect": -20.52}, {"smiles": "CN(Cc1cncnc1)[C@@H]1CN(C(=O)C2CC2)[C@@H]2CCCO[C@H]12.O=C(O)C(F)(F)F", "Percent Effect": 8.478}, {"smiles": "COCC(=O)N(C)Cc1nc(N2CCCC2)ncc1-c1ccncc1.Cl", "Percent Effect": -16.19}, {"smiles": "CC1Cc2cc(-c3cncn3CC(=O)NC(C)(C)C)ccc2N1C.Cl", "note": "(stereo unspecified)", "Percent Effect": -7.03}, {"smiles": "Cc1cc(NCCCC(F)(F)F)n2nc(C)cc2n1", "Percent Effect": 87.73}, {"smiles": "COc1cccc(S(=O)(=O)NC(=O)CC2CCCC2)c1", "Percent Effect": 1.853}, {"smiles": "CCCN1C[C@H]2CC[C@@H]1CN(c1nnc(C(C)C)s1)C2", "Percent Effect": 23.85}, {"smiles": "CC(C)n1ccnc1CN1CCCN(C(=O)CC2CCCO2)CC1", "note": "(stereo unspecified)", "Percent Effect": -7.243}, {"smiles": "Cc1cc(C(=O)N2CCO[C@H]3[C@H](OCCN(C)C)CC[C@@H]32)c(C)[nH]1.O=C(O)C(F)(F)F", "Percent Effect": -25.69}, {"smiles": "FC1(F)CCN(Cc2cccnc2)CC12CCN(c1ccccn1)C2.O=C(O)C(F)(F)F.O=C(O)C(F)(F)F.O=C(O)C(F)(F)F", "note": "(stereo unspecified)", "Percent Effect": 8.031}, {"smiles": "CCc1nnc2n1CCN(Cc1ncc(-c3ccc(F)cc3)o1)C2", "Percent Effect": -9.541}, {"smiles": "O=C(CC1CC1)N1CCC2(CCCN(CCOc3ccccc3)C2)C1.O=C(O)C(F)(F)F", "note": "(stereo unspecified)", "Percent Effect": -8.964}, {"smiles": "Cc1cc(C)n(CCCn2cncc2-c2ccc3c(c2)CC(C)N3C)n1.Cl", "note": "(stereo unspecified)", "Percent Effect": 79.43}, {"smiles": "Cc1ccnc(NC(=O)c2[nH]nc(C(C)C)c2Br)c1", "Percent Effect": 68.96}, {"smiles": "COc1ccc(NC(=O)NC(C)Cn2cccn2)cn1", "note": "(stereo unspecified)", "Percent Effect": 0.2337}, {"smiles": "CC(Cn1cncc1-c1cnn(Cc2ccccc2)c1)N1CCCCC1.Cl", "note": "(stereo unspecified)", "Percent Effect": -9.415}, {"smiles": "COCCCNC(=O)Cn1c(-c2cccc(Cl)c2)nc(C)cc1=O", "Percent Effect": 10.79}, {"smiles": "O=C(CN1CC(c2nc(C3CC3)no2)C1)NCc1ccc(F)cc1.O=C(O)C(=O)O", "Percent Effect": -19.44}, {"smiles": "CN(Cc1cccnc1)[C@@H]1CN(C(=O)c2ccno2)[C@@H]2CCCO[C@H]12.O=C(O)C(F)(F)F.O=C(O)C(F)(F)F", "Percent Effect": 0.2387}, {"smiles": "O=C(NCCCN1CCOCC1)c1ccc(-n2ccc3ccccc32)s1", "Percent Effect": 14.99}, {"smiles": "CCOCC1CN(Cc2cccnc2)Cc2nn(C)cc21.O=C(O)C(F)(F)F.O=C(O)C(F)(F)F", "note": "(stereo unspecified)", "Percent Effect": -34.52}, {"smiles": "COc1ccccc1CN1CC(O)CN(S(=O)(=O)C(C)C)CC1=O", "note": "(stereo unspecified)", "Percent Effect": 61.24}, {"smiles": "Clc1ccc(OCCNC2(c3ccc(Br)cc3)CCOCC2)cc1", "Percent Effect": 73.72}, {"smiles": "CCC(=O)N1CCC2(CC1)COCCN2Cc1ccc(F)cc1.O=C(O)C(F)(F)F", "Percent Effect": -30.34}, {"smiles": "Cc1nccn1CCCn1cncc1-c1ccc2c(c1)CCCN2C.Cl", "Percent Effect": -22.83}, {"smiles": "Cc1ncc2c(n1)CN(CCCc1ccccc1)CC2", "Percent Effect": 3.621}]}]}
